# The supplement of paper PMC8728848
# About 410 targets per protein were measured; listed, in parts, are those with the strongest signals and a random draw of the rest.
# B1: Flo10 (Saccharomyces cerevisiae), P36170 (protein)
# chain: MPVAARYIFLTGLFLLSVANVALGTTEACLPAGEKKNGMTINFYQYSLKDSSTYSNPSYMAYGYADAEKLGSVSGQTKLSIDYSIPCNGASDTCACSDDDATEYSASQVVPVKRGVKLCSDNTTLSSKTEKRENDDCDQGAAYWSSDLFGFYTTPTNVTVEMTGYFLPPKTGTYTFGFATVDDSAILSVGGNVAFECCKQEQPPITSTDFTINGIKPWNADAPTDIKGSTYMYAGYYYPIKIVYSNAVSWGTLPVSVVLPDGTEVNDDFEGYVFSFDDNATQAHCSVPNPAEHARTCVSSATSSWSSSEVCTECTETESTSYVTPYVTSSSWSSSEVCTECTETESTSTSTPYVTSSSSSSSEVCTECTETESTSYVTPYVSSSTAAANYTSSFSSSSEVCTECTETESTSTSTPYVTSSSWSSSEVCTECTETESTSYVTPYVSSSTAAANYTSSFSSSSEVCTECTETESTSTSTPYVTSSSSSSSEVCTECTETESTSYVTPYVSSSTAAANYTSSFSSSSEVCTECTETESTSTSTPYVTSSSWSSSEVCTECTETESTSYVTPYVSSSTAAANYTSSFSSSSEVCTECTETESTSTSTPYATSSTGTATSFTASTSNTMTSLVQTDTTVSFSLSSTVSEHTNAPTSSVESNASTFISSNKGSVKSYVTSSIHSITPMYPSNQTVTSSSVVSTPITSESSESSASVTILPSTITSEFKPSTMKTKVVSISSSPTNLITSYDTTSKDSTVGSSTSSVSLISSISLPSSYSASSEQIFHSSIVSSNGQALTSFSSTKVSSSESSESHRTSPTTSSESGIKSSGVEIESTSTSSFSFHETSTASTSVQISSQFVTPSSPISTVAPRSTGLNSQTESTNSSKETMSSENSASVMPSSSATSPKTGKVTSDETSSGFSRDRTTVYRMTSETPSTNEQTTLITVSSCESNSCSNTVSSAVVSTATTTINGITTEYTTWCPLSATELTTVSKLESEEKTTLITVTSCESGVCSETASPAIVSTATATVNDVVTVYSTWSPQATNKLAVSSDIENSASKASFVSEAAETKSISRNNNFVPTSGTTSIETHTTTTSNASENSDNVSASEAVSSKSVTNPVLISVSQQPRGTPASSMIGSSTASLEMSSYLGIANHLLTNSGISIFIASLLLAIV
# Experiments:
# Assay in all cases: glycan array binding signal (z-score within array); higher = stronger binding
# Conditions in all cases: glycan notation: IUPAC condensed, linker removed
# [1] = biological target: Fuc(a1-2)Gal(b1-3)GalNAc(a1-3)[Fuc(a1-2)]Gal(b1-4)Glc
# Outline: (§1)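 Columns mapping to the same glycan were averaged after glycan names were converted to IUPAC-condensed notation. The data come from 3228 arrays in the Consortium for Functional Glycomics database, limited to those with an available protein sequence. Binding is reported as a within-array Z-score averaged across arrays of one protein sequence and across linkers.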
# [2] = biological target: Fuc(a1-2)Gal(b1-3)GalNAc(a1-3)[Fuc(a1-2)]Gal(b1-4)GlcNAc
# Outline: as §1
# [3] = biological target: Fuc(a1-2)Gal(b1-4)[Fuc(a1-3)]GlcNAc(b1-2)Man(a1-3)[Fuc(a1-2)Gal(b1-4)[Fuc(a1-3)]GlcNAc(b1-2)Man(a1-6)]Man(b1-4)GlcNAc(b1-4)GlcNAc
# Outline: as §1
# [4] = biological target: Fuc(a1-2)Gal6S(b1-4)GlcNAc
# Outline: as §1
# [5] = biological target: Fuc(a1-2)[Gal(a1-3)]Gal
# Outline: as §1
# [6] = biological target: Fuc(a1-2)[GalNAc(a1-3)]Gal(b1-3)GalNAc(a1-3)[Fuc(a1-2)]Gal(b1-4)GlcNAc
# Outline: as §1
# [7] = biological target: Fuc(a1-2)[GalNAc(a1-3)]Gal(b1-3)GlcNAc
# Outline: as §1
# [8] = biological target: Fuc(a1-2)[GalNAc(a1-3)]Gal(b1-4)GlcNAc(b1-2)Man(a1-3)[Fuc(a1-2)[GalNAc(a1-3)]Gal(b1-4)GlcNAc(b1-2)Man(a1-6)]Man(b1-4)GlcNAc(b1-4)GlcNAc
# Outline: as §1
# [9] = biological target: Fuc(a1-2)[GalNAc(a1-3)]Gal(b1-4)GlcNAc(b1-3)Gal(b1-4)GlcNAc
# Outline: as §1
# [10] = biological target: Fuc(a1-2)[GalNAc(a1-3)]Gal(b1-4)GlcNAc(b1-3)Gal(b1-4)GlcNAc(b1-3)Gal(b1-4)GlcNAc
# Outline: as §1
# [11] = biological target: Fuc(a1-2)[GalNAc(a1-4)]Gal(b1-4)GlcNAc
# Outline: as §1
# [12] = biological target: Gal(a1-2)Gal
# Outline: as §1
# [13] = biological target: Gal(a1-3)Gal(b1-4)GlcNAc(b1-3)GalNAc
# Outline: as §1
# [14] = biological target: Gal(b1-3)GalNAc(a1-3)[Fuc(a1-2)]Gal(b1-4)Glc
# Outline: as §1
# [15] = biological target: Gal(b1-3)GalNAc(b1-4)[Neu5Ac(a2-3)]Gal(b1-4)Glc
# Outline: as §1
# [16] = biological target: Gal(b1-3)GlcNAc(a1-6)Gal(b1-4)GlcNAc
# Outline: as §1
# [17] = biological target: Gal(b1-3)GlcNAc(b1-3)Gal(b1-3)GlcNAc
# Outline: as §1
# [18] = biological target: Gal(b1-3)GlcNAc(b1-3)Gal(b1-4)GlcNAc
# Outline: as §1
# [19] = biological target: Gal(b1-4)GlcNAc(b1-2)Man(a1-6)[GlcNAc(b1-2)Man(a1-3)]Man(b1-4)GlcNAc(b1-4)GlcNAc
# Outline: as §1
# [20] = biological target: Gal3S(b1-4)[Fuc(a1-3)]Glc6S
# Outline: as §1
# [21] = biological target: GalNAc(a1-3)GalNAc
# Outline: as §1
# [22] = biological target: GalNAc(a1-3)GalNAc(a1-3)Gal(a1-4)Gal(b1-4)GlcNAc
# Outline: as §1
# [23] = biological target: Glc(a1-4)Glc
# Outline: as §1
# [24] = biological target: GlcNAc(b1-2)Gal(b1-3)GalNAc
# Outline: as §1
# [25] = biological target: GlcNAc(b1-2)Man(a1-3)[GlcNAc(b1-2)Man(a1-6)]Man(b1-4)GlcNAc(b1-4)GlcNAc
# Outline: as §1
# [26] = biological target: GlcNAc(b1-3)Gal(b1-4)GlcNAc
# Outline: as §1
# [27] = biological target: GlcNAc(b1-4)Gal(b1-4)GlcNAc
# Outline: as §1
# [28] = biological target: Kdn(a2-3)Gal(b1-3)GalNAc
# Outline: as §1
# [29] = biological target: Kdn(a2-3)Gal(b1-4)GlcNAc
# Outline: as §1
# [30] = biological target: Man(a1-2)Man(a1-6)[Man(a1-3)]Man(a1-6)[Man(a1-2)Man(a1-2)Man(a1-3)]Man(b1-4)GlcNAc(b1-4)GlcNAc
# Outline: as §1
# [31] = biological target: Neu5Ac(a2-3)Gal(b1-4)[Fuc(a1-3)]GlcNAc(b1-3)GalNAc
# Outline: as §1
# [32] = biological target: Neu5Ac(a2-3)GalNAc
# Outline: as §1
# [33] = biological target: Neu5Ac(a2-6)Gal
# Outline: as §1
# [34] = biological target: Neu5Ac(a2-8)Neu5Ac(a2-8)Neu5Ac(a2-8)Neu5Ac(a2-3)[GalNAc(b1-4)]Gal(b1-4)Glc
# Outline: as §1
binder,measurement,setting,value
B1,glycan array binding signal (z-score),[1],-0.704
same,glycan array binding signal (z-score),[2],0.044
same,glycan array binding signal (z-score),[3],-0.165
same,glycan array binding signal (z-score),[4],0.331
same,glycan array binding signal (z-score),[5],-0.579
same,glycan array binding signal (z-score),[6],1.12
same,glycan array binding signal (z-score),[7],-0.144
same,glycan array binding signal (z-score),[8],3.27
same,glycan array binding signal (z-score),[9],4.78
same,glycan array binding signal (z-score),[10],5.34
same,glycan array binding signal (z-score),[11],-0.76
same,glycan array binding signal (z-score),[12],3.67
same,glycan array binding signal (z-score),[13],-0.351
same,glycan array binding signal (z-score),[14],3.64
same,glycan array binding signal (z-score),[15],0.092
same,glycan array binding signal (z-score),[16],0.52
same,glycan array binding signal (z-score),[17],3.58
same,glycan array binding signal (z-score),[18],0.23
same,glycan array binding signal (z-score),[19],0.034
same,glycan array binding signal (z-score),[20],-0.042
same,glycan array binding signal (z-score),[21],0.641
same,glycan array binding signal (z-score),[22],1.74
same,glycan array binding signal (z-score),[23],-0.77
same,glycan array binding signal (z-score),[24],-0.768
same,glycan array binding signal (z-score),[25],-0.394
same,glycan array binding signal (z-score),[26],-0.536
same,glycan array binding signal (z-score),[27],-0.716
same,glycan array binding signal (z-score),[28],0.113
same,glycan array binding signal (z-score),[29],-0.202
same,glycan array binding signal (z-score),[30],-0.712
same,glycan array binding signal (z-score),[31],-0.323
same,glycan array binding signal (z-score),[32],-0.639
same,glycan array binding signal (z-score),[33],5.85
same,glycan array binding signal (z-score),[34],0.14
